Active and inactive are the calls of the source. Unless noted, no stated cut-off is given here; in the data, active means inhibition above about 80%; inactive means the rest.
What was measured:
[1] = growth inhibition, single agent or in combination, cell-based, chromothripsis tumors, cisplatin or BGB combos (AID 1671449); conditions: LFS_MB_P medulloblastoma cells;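 further: cells exposed for 96 hours; 0% = vehicle DMSO and 100% = killing by high DMSO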
[2] = growth inhibition, single agent and combos, cell-based, chromothripsis tumors, cisplatin or BGB combos (AID 1671450); conditions: HDN33 neuroblastoma cells, stronger effect = higher value;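 further: cells exposed to compound for four days; 0% = vehicle DMSO and 100% = cell killing by high DMSO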
[3] = growth inhibition, single agents and combos, ICB984, cell-based, cisplatin or BGB combos, synergistic combos for chromothripsis tumors (AID 1671451; call rule not given here;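 further: cells exposed for 96 hours before readout; 0% = vehicle DMSO and 100% = killing by high DMSO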); conditions: ICB984 medulloblastoma cells, drug combinations, stronger effect = higher value
[4] = growth inhibition, single agents and combos, LFS_MB_1R, cell-based, cisplatin or BGB combos, synergistic combos for chromothripsis tumors (AID 1671452); conditions: LFS_MB_1R medulloblastoma cells, stronger effect = higher value;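 further: cells exposed for 96 hours before readout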
[5] = growth inhibition, single agents and combos, HTB85, cell-based, BGB or cisplatin IC20 combos, synergistic combos for chromothripsis tumors (AID 1671453); conditions: HTB85 osteosarcoma cells, drug combinations, stronger effect = higher value;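 further: cells exposed for 96 hours before readout; 0% = vehicle DMSO and 100% = high DMSO killing control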
[6] = growth inhibition, single agents and combos, CRL2098, cell-based, BGB or cisplatin IC20 combos, synergistic combos for chromothripsis tumors (AID 1671454); conditions: CRL2098 osteosarcoma cells, drug combinations, stronger effect = higher value;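 further: cells exposed for 96 h before readout; 0% = vehicle DMSO and 100% = killing by high DMSO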
[7] = growth inhibition, single agents and combos, HD-MB03, cell-based, BGB or cisplatin IC20 combos, synergistic combos for chromothripsis tumors (AID 1671455; in the data active means inhibition above about 83%;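 further: 0% = vehicle DMSO and 100% = high DMSO as cytotoxic control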); conditions: HD-MB03 medulloblastoma cells, stronger effect = higher value
[8] = growth inhibition, single agents and combos, UWB1.289, cell-based, BGB or cisplatin combos, synergistic combos for chromothripsis tumors (AID 1671456); conditions: UWB1.289 ovarian carcinoma cells, stronger effect = higher value;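 further: cells exposed to compound for four days; 0% = vehicle DMSO and 100% = killing by high DMSO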
[9] = growth inhibition, single agents and combos, LFS_MB_2R, cell-based, cisplatin combos, synergistic combos for chromothripsis tumors (AID 1671457); conditions: LFS_MB_2R medulloblastoma cells, stronger effect = higher value;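 further: cells exposed to compound for four days before readout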
[10] = growth inhibition, MDA-MB-436, cell-based, BGB or cisplatin combos, synergistic combos for chromothripsis tumors (AID 1671458; call rule not given here;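 further: cells exposed for 96 hours; 0% = vehicle DMSO and 100% = killing by high DMSO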); conditions: MDA-MB-436 breast carcinoma growth inhibition, drug combinations, stronger effect = higher value
[11] = UWB1.289_BRCA1 ovarian cancer growth, cell-based, BGB or cisplatin combinations (AID 1671459); conditions: UWB1.289 BRCA1 ovarian carcinoma, drug combinations, stronger effect = higher value
[12] = drug combination toxicity in non-malignant astrocytes – cell-based, BGB or cisplatin IC20 combos, cytotoxicity control for chromothriptic childhood tumor combination screen (AID 1671460); conditions: Human astrocytes, viability inhibition, drug combinations, at 0.5 µM, stronger effect = higher value;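 further: cells exposed to compounds for 96 hours before viability readout; 0% = vehicle and 100% = killing control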
[13] = BT084 cell growth, single and combined drugs, ICGC_MB145, cisplatin and BGB IC40 combos (AID 1671461); conditions: BT084 medulloblastoma cells, drug combinations, stronger effect = higher value;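 further: cells exposed to drugs for 96 hours; 0% = vehicle DMSO and 100% = high DMSO full killing control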
[14] = RCMB18 cell growth, single agent and combined, cisplatin and BGB IC40 combos (AID 1671462); conditions: RCMB18 medulloblastoma cells, stronger effect = higher value;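 further: cells exposed to compound for four days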
[15] = CRL1545 cell growth, single agent and combined, cisplatin and BGB IC20 combos (AID 1671464); conditions: CRL1545 osteosarcoma cells, stronger effect = higher value;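 further: cells exposed to compound for 96 hours before readout; 0% = vehicle DMSO and 100% = high DMSO killing control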
[16] = at 0.5 µM, stronger effect = higher value
[17] = measured here: combination with BGB IC20, at 0.005 µM
[18] = measured here: combination with BGB IC40, at 0.005 µM
[19] = measured here: combination with BGB IC40, at 0.05 µM
[20] = measured here: combination with cisplatin, at 0.5 µM, stronger effect = higher value
[21] = measured here: combination with cisplatin, at 5 µM, stronger effect = higher value
[22] = measured here: with BGB IC20 combination, at 0.5 µM
[23] = measured here: with cisplatin IC20 combination, at 0.5 µM
[24] = measured here: 5 uM single agent, at 5 µM
[25] = measured here: combination with cisplatin, at 0.5 µM
[26] = measured here: combination with cisplatin, at 5 µM
[27] = measured here: with BGB IC20, at 0.5 µM
[28] = measured here: with BGB IC20, at 5 µM
[29] = measured here: with cisplatin IC20, at 0.5 µM
[30] = measured here: with cisplatin IC20, at 5 µM
[31] = measured here: combination with BGB at IC20, at 0.5 µM
[32] = measured here: combination with cisplatin at IC20, at 0.5 µM
[33] = measured here: combo with BGB at IC20, at 0.5 µM
[34] = measured here: combo with cisplatin at IC20, at 0.5 µM
[35] = measured here: inhibition with BGB combination, at 0.05 µM
[36] = measured here: inhibition with cisplatin combination, at 0.05 µM
[37] = measured here: BGB combination, at 0.5 µM
[38] = measured here: BGB combination, at 5 µM
[39] = measured here: cisplatin combination, at 0.5 µM
[40] = measured here: cisplatin combination, at 5 µM
[41] = BGB combination, concentration series, at 5 µM
[42] = cisplatin combination, concentration series, at 5 µM
[43] = measured here: combo with BGB IC20
[44] = measured here: combo with cisplatin IC20
[45] = cisplatin combination, at 0.5 µM
[46] = measured here: BGB IC40 combination 0.05 uM, at 0.05 µM
[47] = measured here: BGB IC40 combination, at 0.05 µM

Cc1cc(C)cc(C(=O)NOCCCCCC(=O)NO)c1
inhibition [1, 16]: -18.6% (inactive)
inhibition [1, 17]: -25.1%
inhibition [1, 18]: -71.8%
inhibition [1, 19]: -38.3%
inhibition [1, 20]: 23.3%
inhibition [1, 21]: 101%
inhibition ([2]; BGB combo, at 5 µM): 98%
inhibition ([2]; at 0.5 µM): 16.4% (inactive)
inhibition ([2]; cisplatin combo, at 5 µM): 99.6%
inhibition [2, 22]: 11.9%
inhibition [2, 23]: 14.2%
inhibition ([2]; single agent, at 5 µM): 99.6%
inhibition ([3]; BGB IC20 combo, at 0.005 µM): 3.29%
inhibition ([3]; BGB IC40 combo, at 0.005 µM): -11.3%
inhibition ([3]; BGB IC40 combo, at 0.05 µM): 93.2%
inhibition ([3]; at 0.5 µM): -24.3% (inactive)
inhibition ([3]; cisplatin combo, at 0.05 µM): 93.4%
inhibition ([3]; cisplatin combo, at 0.5 µM): -27.8%
inhibition ([3]; cisplatin combo, at 5 µM): -32.7%
inhibition [3, 24]: -20.9%
inhibition ([4]; at 0.5 µM): 21.5% (inactive)
inhibition [4, 19]: -19%
inhibition [4, 25]: 16.6%
inhibition [4, 26]: 97%
inhibition ([5]; at 0.5 µM): 15.3% (inactive)
inhibition [5, 27]: 4.55%
inhibition [5, 28]: 96.8%
inhibition [5, 29]: 32.1%
inhibition [5, 30]: 99.4%
inhibition ([5]; single agent, at 5 µM): 98.4%
inhibition ([6]; at 0.5 µM): -44.3% (inactive)
inhibition [6, 31]: -68.4%
inhibition [6, 32]: -43.7%
inhibition ([7]; at 0.5 µM): 53.4% (inactive)
inhibition [7, 33]: 36.6%
inhibition [7, 34]: 95.8%
inhibition ([8]; at 0.5 µM): 35% (inactive)
inhibition [8, 35]: -9.28%
inhibition [8, 36]: -8.14%
inhibition ([9]; at 0.5 µM): 8.45% (inactive)
inhibition [9, 25]: 32.9%
inhibition [9, 26]: 102%
inhibition ([10]; at 0.5 µM): 7.8% (inactive)
inhibition [10, 37]: -12.2%
inhibition [10, 38]: 42.5%
inhibition [10, 39]: -3.09%
inhibition [10, 40]: 53.9%
inhibition [11, 41]: 92.6%
inhibition ([11]; at 0.5 µM): 33.7% (inactive)
inhibition [11, 42]: 110%
inhibition [12]: 38% (inactive)
inhibition [12, 43]: 37.9%
inhibition [12, 44]: 25.6%
inhibition ([13]; at 0.5 µM): 35.6% (inactive)
inhibition [13, 45]: 32.4%
inhibition ([13]; cisplatin combination, at 5 µM): 98.6%
inhibition [13, 46]: -14.5%
inhibition ([13]; single agent, at 5 µM): 105%
inhibition ([14]; at 0.5 µM): 21.6% (inactive)
inhibition ([14]; cisplatin combo, at 5 µM): 92.9%
inhibition [14, 47]: -1.76%
inhibition [14, 25]: 22.3%
inhibition ([14]; single agent, at 5 µM): 89.9%
inhibition ([15]; at 0.5 µM): 75.7% (inactive)
inhibition [15, 22]: 64.9%
inhibition [15, 23]: 80.7%
inhibition ([15]; single agent, at 0.05 µM): 5.92%
inhibition ([15]; single agent, at 5 µM): 72.3%

C=C(C)C1CCC2(C(=O)O)CCC3(C)C(CCC4C5(C)CCC(O)C(C)(C)C5CCC43C)C12 (stereo unspecified)
inhibition [1, 16]: -26.5% (inactive)
inhibition [1, 17]: -25.5%
inhibition [1, 18]: 15.5%
inhibition [1, 19]: -1.2%
inhibition [1, 20]: -45.1%
inhibition [1, 21]: -28.2%
inhibition ([2]; BGB combo, at 5 µM): -9.64%
inhibition ([2]; at 0.5 µM): -2.09% (inactive)
inhibition ([2]; cisplatin combo, at 5 µM): -9.94%
inhibition [2, 22]: -1.87%
inhibition [2, 23]: -3.24%
inhibition ([2]; single agent, at 5 µM): -1.41%
inhibition ([3]; BGB IC20 combo, at 0.005 µM): -15.2%
inhibition ([3]; BGB IC40 combo, at 0.005 µM): -18.6%
inhibition ([3]; BGB IC40 combo, at 0.05 µM): 9.33%
inhibition ([3]; at 0.5 µM): -29.1% (inactive)
inhibition ([3]; cisplatin combo, at 0.05 µM): 9.33%
inhibition ([3]; cisplatin combo, at 0.5 µM): -38%
inhibition ([3]; cisplatin combo, at 5 µM): -7.17%
inhibition [3, 24]: -4.58%
inhibition ([4]; at 0.5 µM): -20% (inactive)
inhibition [4, 19]: -20.5%
inhibition [4, 25]: -33%
inhibition [4, 26]: -12.9%
inhibition ([5]; at 0.5 µM): -2.9% (inactive)
inhibition [5, 27]: -17.7%
inhibition [5, 28]: -3.73%
inhibition [5, 29]: -4.54%
inhibition [5, 30]: 5.41%
inhibition ([5]; single agent, at 5 µM): -0.003%
inhibition ([6]; at 0.5 µM): -11.7% (inactive)
inhibition [6, 31]: -25.6%
inhibition [6, 32]: 19.7%
inhibition ([7]; at 0.5 µM): -2.78% (inactive)
inhibition [7, 33]: -2.46%
inhibition [7, 34]: -4.95%
inhibition ([8]; at 0.5 µM): 0.66% (inactive)
inhibition [8, 35]: -7.77%
inhibition [8, 36]: -4.44%
inhibition ([9]; at 0.5 µM): 0.87% (inactive)
inhibition [9, 25]: -5.32%
inhibition [9, 26]: 12.1%
inhibition ([10]; at 0.5 µM): -18.9% (inactive)
inhibition [10, 37]: -9.2%
inhibition [10, 38]: -5.74%
inhibition [10, 39]: -43.5%
inhibition [10, 40]: 3.21%
inhibition [11, 41]: -4.55%
inhibition ([11]; at 0.5 µM): -1.24% (inactive)
inhibition [11, 42]: -5.38%
inhibition [12]: 6.79% (inactive)
inhibition [12, 43]: -11.2%
inhibition [12, 44]: 21%
inhibition ([13]; at 0.5 µM): -12.4% (inactive)
inhibition [13, 45]: -2.33%
inhibition ([13]; cisplatin combination, at 5 µM): -35.9%
inhibition [13, 46]: 10.4%
inhibition ([13]; single agent, at 5 µM): -5.82%
inhibition ([14]; at 0.5 µM): -0.59% (inactive)
inhibition ([14]; cisplatin combo, at 5 µM): -5.83%
inhibition [14, 47]: 12.3%
inhibition [14, 25]: -32.4%
inhibition ([14]; single agent, at 5 µM): 7.3%
inhibition ([15]; at 0.5 µM): -2.94% (inactive)
inhibition [15, 22]: -13.1%
inhibition [15, 23]: 2.15%
inhibition ([15]; single agent, at 0.05 µM): -25.4%
inhibition ([15]; single agent, at 5 µM): 16.8%
